Assay in all cases: protein-binding microarray (PBM); PBM: ~300 nM protein, 6 mM HEPES pH 7.8, 80 mM KCl, 0.5 mM EDTA, 0.5 mM EGTA, 6% glycerol, 35 ng/ul poly-dIdC, 1% milk, 1 h, room temperature; Ap Aiptasia and Nv Nematostella (sea anemones) / Co Capsaspora / Aq Amphimedon (sponge) / Dm Drosophila / Hu human; RHD is the Rel homology domain; high values mean tight binding
What all share (conditions): dsDNA, one strand shown

One experiment deals with T1, GST-Ap-NF-kB RHD (Exaiptasia pallida (Aiptasia), UniProt A0A913YAJ5 2-422).
T1 sequence: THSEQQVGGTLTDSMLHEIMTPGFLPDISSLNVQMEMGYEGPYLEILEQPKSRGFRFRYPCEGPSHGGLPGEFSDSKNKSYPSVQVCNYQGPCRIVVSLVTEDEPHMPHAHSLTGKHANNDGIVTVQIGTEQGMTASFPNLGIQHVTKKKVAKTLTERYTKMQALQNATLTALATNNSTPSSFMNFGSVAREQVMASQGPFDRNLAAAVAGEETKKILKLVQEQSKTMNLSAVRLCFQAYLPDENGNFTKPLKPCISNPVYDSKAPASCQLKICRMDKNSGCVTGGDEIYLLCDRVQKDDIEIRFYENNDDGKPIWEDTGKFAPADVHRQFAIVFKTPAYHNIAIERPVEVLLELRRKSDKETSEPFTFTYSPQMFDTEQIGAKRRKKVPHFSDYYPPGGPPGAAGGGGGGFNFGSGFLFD

Experiment [1] addresses T2, GST-Nv-NF-kB (Cys allele) (Nematostella vectensis, UniProt E5G601 2-411).
T2 sequence: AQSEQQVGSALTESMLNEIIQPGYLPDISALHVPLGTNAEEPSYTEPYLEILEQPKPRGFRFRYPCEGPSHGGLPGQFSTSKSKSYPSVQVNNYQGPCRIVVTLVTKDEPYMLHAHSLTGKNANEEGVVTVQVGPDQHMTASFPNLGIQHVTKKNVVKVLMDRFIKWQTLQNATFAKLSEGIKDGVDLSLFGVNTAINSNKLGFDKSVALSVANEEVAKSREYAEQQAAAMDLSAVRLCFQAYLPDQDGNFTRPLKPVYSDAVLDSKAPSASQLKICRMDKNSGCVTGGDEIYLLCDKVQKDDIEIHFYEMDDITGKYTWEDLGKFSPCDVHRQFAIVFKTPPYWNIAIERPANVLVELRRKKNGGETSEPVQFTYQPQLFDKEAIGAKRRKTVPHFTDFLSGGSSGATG

The target of experiment [2] is T3, GST-Nv-NF-kB (Ser allele) (Nematostella vectensis, UniProt A7UNT2 2-411).
T3 sequence: T2 sequence with Q21R, C66S, S207N, E215Q, V217A, E225K, A268E, D399E

The next experiment deals with T4, GST-Co-NF-kB (Capsaspora owczarzaki, UniProt F1ARL5 200-546).
T4 sequence: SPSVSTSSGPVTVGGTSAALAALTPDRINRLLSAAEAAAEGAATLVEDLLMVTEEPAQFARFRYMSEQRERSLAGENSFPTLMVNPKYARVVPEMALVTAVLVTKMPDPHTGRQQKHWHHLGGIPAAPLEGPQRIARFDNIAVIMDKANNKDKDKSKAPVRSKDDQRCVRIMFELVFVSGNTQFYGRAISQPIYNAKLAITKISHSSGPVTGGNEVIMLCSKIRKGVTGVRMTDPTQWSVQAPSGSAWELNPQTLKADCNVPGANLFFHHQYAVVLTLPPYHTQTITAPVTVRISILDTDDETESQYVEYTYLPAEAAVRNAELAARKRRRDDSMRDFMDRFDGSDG

The next experiment addresses T5, GST-Dm-Relish (Drosophila melanogaster, UniProt Q94527 99-473).
T5 sequence: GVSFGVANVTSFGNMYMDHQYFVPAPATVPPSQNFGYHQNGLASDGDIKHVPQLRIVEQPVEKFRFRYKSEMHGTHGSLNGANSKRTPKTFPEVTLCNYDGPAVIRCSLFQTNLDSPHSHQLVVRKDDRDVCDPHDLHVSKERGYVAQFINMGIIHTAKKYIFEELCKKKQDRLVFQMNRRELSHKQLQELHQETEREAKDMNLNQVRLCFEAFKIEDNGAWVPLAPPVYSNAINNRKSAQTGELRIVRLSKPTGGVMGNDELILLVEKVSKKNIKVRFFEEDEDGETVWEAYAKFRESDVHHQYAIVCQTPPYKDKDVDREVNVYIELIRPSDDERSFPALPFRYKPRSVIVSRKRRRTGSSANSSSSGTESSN

The next experiment concerns the target T6, GST-Aq-NF-kB (Amphimedon queenslandica, UniProt A9Y5G7 2-389).
T6 sequence: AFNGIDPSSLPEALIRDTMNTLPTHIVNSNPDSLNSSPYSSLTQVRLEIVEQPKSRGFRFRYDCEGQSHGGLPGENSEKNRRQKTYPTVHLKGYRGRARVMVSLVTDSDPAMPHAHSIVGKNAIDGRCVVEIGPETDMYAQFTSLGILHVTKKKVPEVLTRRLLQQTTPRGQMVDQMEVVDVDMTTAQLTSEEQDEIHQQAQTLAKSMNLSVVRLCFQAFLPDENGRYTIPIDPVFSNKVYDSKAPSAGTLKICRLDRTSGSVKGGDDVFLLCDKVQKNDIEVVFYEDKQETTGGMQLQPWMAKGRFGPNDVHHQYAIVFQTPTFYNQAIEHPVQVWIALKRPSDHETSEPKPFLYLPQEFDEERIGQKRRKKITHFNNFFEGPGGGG

A further experiment concerns the target GST-Hu-p50 (Homo sapiens, UniProt P19838 7-356).

Changes are numbered by the printed parent chain.

Sequence of GST-Hu-p50 (P19838 7-356): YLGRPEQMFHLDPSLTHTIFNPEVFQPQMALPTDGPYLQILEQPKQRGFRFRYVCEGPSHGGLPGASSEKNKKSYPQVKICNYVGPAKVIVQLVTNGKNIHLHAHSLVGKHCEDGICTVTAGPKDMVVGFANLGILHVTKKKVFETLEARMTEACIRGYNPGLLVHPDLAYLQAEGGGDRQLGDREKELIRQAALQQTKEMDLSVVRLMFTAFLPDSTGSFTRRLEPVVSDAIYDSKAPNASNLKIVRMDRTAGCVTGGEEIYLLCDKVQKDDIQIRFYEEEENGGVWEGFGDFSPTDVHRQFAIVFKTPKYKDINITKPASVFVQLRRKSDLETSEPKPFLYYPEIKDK

In the case of “CCGATTAACATCAGAATTCCCGATGATGTTAATCGGGTCTTGATTCGCTTGACGCTGCTG”, the binding signal with GST-Ap-NF-kB RHD was found to be 3.78 z-score; in experiment [1], 4.69 z-score; in experiment [2] it was 4.3 z-score; with GST-Co-NF-kB, 3.92 z-score; with GST-Dm-Relish, 2.59 z-score; with GST-Aq-NF-kB, 3.28 z-score. Further, in the experiment with GST-Hu-p50, the binding signal was 3.21 z-score.
In the case of “CCGATTAACATCAAGGGGGTTTATGATGTTAATCGGGTCTTGATTCGCTTGACGCTGCTG”, the binding signal in the experiment with GST-Ap-NF-kB RHD turned out to be 7.31 z-score; in experiment [1] it was 6.46 z-score; in experiment [2], 7.73 z-score; with GST-Co-NF-kB it was 2.54 z-score; with GST-Dm-Relish it was 8.75 z-score; with GST-Aq-NF-kB, 6.24 z-score. The same sequence displayed a binding signal with GST-Hu-p50 of 7.21 z-score.
As to “CCGATTAACATCAGGGTATACCCTGATGTTAATCGGGTCTTGATTCGCTTGACGCTGCTG”, the binding signal stood at 4.43 z-score with GST-Ap-NF-kB RHD; 3.42 z-score in experiment [1]; 2.44 z-score in experiment [2]; 2.48 z-score in the experiment with GST-Co-NF-kB; 4.16 z-score in the experiment with GST-Dm-Relish; 6.04 z-score with GST-Aq-NF-kB. Also, in the experiment with GST-Hu-p50, the binding signal is 2.22 z-score.
Regarding “CCGATTAACATCAAAAGTTCCCCTGATGTTAATCGGGTCTTGATTCGCTTGACGCTGCTG”, the binding signal worked out at 8.35 z-score with GST-Ap-NF-kB RHD; 9.74 z-score in experiment [1]; 10.9 z-score in experiment [2]; 9.64 z-score with GST-Co-NF-kB; 9.48 z-score with GST-Dm-Relish; 7.95 z-score in the experiment with GST-Aq-NF-kB. Besides, in the experiment with GST-Hu-p50, the binding signal worked out at 6.5 z-score.
As for “CCGATTAACATCACGGGAAATTCTGATGTTAATCGGGTCTTGATTCGCTTGACGCTGCTG”, the binding signal with GST-Ap-NF-kB RHD stood at 5.1 z-score; in experiment [1], 6.52 z-score; in experiment [2] it was 5.98 z-score; in the experiment with GST-Co-NF-kB, 5.06 z-score; in the experiment with GST-Dm-Relish, 3.57 z-score; with GST-Aq-NF-kB, 6.47 z-score. For the same sequence, the binding signal with GST-Hu-p50 was 4.83 z-score.
With “CCGATTAACATCAAAATACTCCCTGATGTTAATCGGGTCTTGATTCGCTTGACGCTGCTG”, the binding signal stood at 5.1 z-score with GST-Ap-NF-kB RHD; 4.6 z-score in experiment [1]; 4.49 z-score in experiment [2]; 2.79 z-score in the experiment with GST-Co-NF-kB; 1.83 z-score with GST-Dm-Relish; 4.2 z-score with GST-Aq-NF-kB. This sequence also came in with a binding signal with GST-Hu-p50 of 3.64 z-score.
With “CCGATTAACATCAAGGGGGGTGCTGATGTTAATCGGGTCTTGATTCGCTTGACGCTGCTG”, the binding signal was 4.44 z-score with GST-Ap-NF-kB RHD; 3.89 z-score in experiment [1]; 3.43 z-score in experiment [2]; 3.26 z-score with GST-Co-NF-kB; 4.11 z-score with GST-Dm-Relish; 4.32 z-score in the experiment with GST-Aq-NF-kB. The sequence also returned a binding signal in the experiment with GST-Hu-p50 of 4.67 z-score.
Consider “CCGATTAACATCAAGGGGATTTATGATGTTAATCGGGTCTTGATTCGCTTGACGCTGCTG”, for which the binding signal with GST-Ap-NF-kB RHD was determined as 7.79 z-score; in experiment [1] it was 9.15 z-score; in experiment [2], 11.3 z-score; in the experiment with GST-Co-NF-kB it was 3.44 z-score; with GST-Dm-Relish, 8.3 z-score; with GST-Aq-NF-kB, 6.25 z-score. In the experiment with GST-Hu-p50, this sequence yielded a binding signal of 7.34 z-score.
As for “CCGATTAACATCATCAGGGGAAATGATGTTAATCGGGTCTTGATTCGCTTGACGCTGCTG”, the binding signal was determined as 5.62 z-score in the experiment with GST-Ap-NF-kB RHD; 7.05 z-score in experiment [1]; 8.79 z-score in experiment [2]; 5.8 z-score in the experiment with GST-Co-NF-kB; 2.39 z-score with GST-Dm-Relish; 4.58 z-score in the experiment with GST-Aq-NF-kB. Further, the binding signal with GST-Hu-p50 was 5.42 z-score.
Turning to “CCGATTAACATCAATTTCCCAGGTGATGTTAATCGGGTCTTGATTCGCTTGACGCTGCTG”, the binding signal with GST-Ap-NF-kB RHD was determined as 2.16 z-score; in experiment [1], 2.4 z-score; in experiment [2], 3.53 z-score; with GST-Co-NF-kB, 3.41 z-score; in the experiment with GST-Dm-Relish, 1.61 z-score; with GST-Aq-NF-kB, 2.15 z-score. In the experiment with GST-Hu-p50, this sequence gave a binding signal of 3.21 z-score.
As for “CCGATTAACATCAGGAATCTCCCTGATGTTAATCGGGTCTTGATTCGCTTGACGCTGCTG”, the binding signal is 3.91 z-score with GST-Ap-NF-kB RHD; 6.08 z-score in experiment [1]; 3.67 z-score in experiment [2]; 1.77 z-score in the experiment with GST-Co-NF-kB; 2.25 z-score in the experiment with GST-Dm-Relish; 7.75 z-score in the experiment with GST-Aq-NF-kB. Besides, the binding signal with GST-Hu-p50 was found to be 4.69 z-score.

The record behind these values is article PMC5700166.
